Assay [1] in a line: inhibitors of TNFa-induced NFkB p65 translocation, primary screen, imaging, HUVEC, MLSMR starter and 10KST1 sets (AID 438).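 Also: compound added about 3h40 before a 20 min TNFalpha stimulation.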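 As to inhibition: signal is the nuclear over cytoplasmic p65 intensity ratio per well.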 The settings on record: HUVEC TNFa-induced p65 nuclear translocation; cell count: measured here: nuclei count (cytotoxicity indicator), at 2.08 µM; inhibition: at 2 µM, stronger effect = higher value, 0% TNFa-plus-vehicle, 100% no-TNFa wells.
A short description of assay [2]: inhibitors of mutant huntingtin aggregation, primary screen, imaging, exon1htt(103Q)mCFP cells, high-content imaging (AID 483;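 active = visual image review flags a hit and inhibition of aggregation exceeds 20%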;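 also: compound exposure lasted 3 days before fixation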;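 as to nuclei count: percent of the per-plate median nuclei count of sample wells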). As to conditions: exon1htt(103Q)mCFP cell line, aggregate imaging, at 2 µM; inhibition of aggregation: stronger effect = higher value; nuclei count: measured here: cell count, toxicity.
The nature of assay [3]: inhibitors of E-selectin induction by TNFa, primary screen, imaging, HUVEC, immunofluorescence, MLSMR starter and 10KST1 sets (AID 487;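 active = visually confirmed hit in the image check and inhibition above 20%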;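 as to inhibition: signal is fraction of cell area covered by stained E-selectin grains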;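 as to nuclei count: 100% = median nuclei count of all wells on the same plate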). As to conditions: HUVEC TNFalpha-induced E-selectin immunofluorescence imaging, at 2 µM; inhibition: stronger effect = higher value; nuclei count: measured here: cell number, toxicity.
Assay [4] concerns the target Voltage-gated potassium channel subunit beta-2 (Rattus norvegicus) (UniProt P62483). The assay can be described thus: KvBeta enzyme negative modulators, primary screen, biochemical, NADPH fluorescence (AID 622;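 active = fluorescence slope higher than the sample average by over 3 SD, cut at about -0.22 in these data, passing the limit was not always enough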;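 also: slope of raw intensity against log time taken from 70 to 1610 s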). The settings on record: recombinant KvBeta, 4-cyanobenzaldehyde reduction, at 10 µM, stronger effect = higher value.
For assay [5] the target is unchanged. The assay can be described thus: KvBeta positive modulators, primary screen, biochemical, NADPH fluorescence (AID 623;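 active = NADPH fluorescence slope more negative than the mean of all samples by about 3 SD, 99.7% confidence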;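 also: fluorescence intensity change per second fitted from 20 to 320 s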). The settings on record: Recombinant KvBeta, NADPH fluorescence decrease slope, 10 min; at 10 µM; stronger effect = lower value.
Assay [6] addresses Alpha-2C adrenergic receptor (Homo sapiens) (UniProt P18825). The assay can be described thus: modulators of alpha2C/GIRK thallium flux, primary screen, cell-based, HEK293 alpha2C/GIRK1/2 (AID 624;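 active = fluorescence slope after compound addition differing from the mean of all screened samples at 99.7% confidence, in either direction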;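 also: slope of fluorescence ratio to pre-addition baseline per second over 15 to 24 s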). As to conditions: thallium flux BTC fluorescence, at 10 µM, actives lie on both sides.
A short description of assay [7]: inhibitors of Sendai virus-induced IRF3 signaling, primary screen, TLR/RLR signaling modifier project, cell-based, Sendai virus stimulus, luciferase, 10K MLSCN set (AID 602276;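 active = inhibition at or above 50% at 10 µM; inactive = inhibition below 50%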;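 also: firefly luciferase from ISG56 promoter only with Renilla not read in this screen; 0% = Sendai virus plus DMSO and 100% = medium plus DMSO without virus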). As to conditions: HEK293 RL24 IRF3 luciferase reporter, at 10 µM, stronger effect = higher value.
Assay [8] is described as follows: inhibitors of poly I:C-induced TLR3 signaling, primary screen, cell-based, poly I:C stimulus, luciferase, 10K MLSCN set (AID 602277;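 active = inhibition of the reporter signal at or above 50%; inactive = inhibition below 50%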). The settings on record: HEK293-TLR3 RL24 IRF3 luciferase reporter, at 10 µM, stronger effect = higher value. (In a reporter assay the amount or activity of a reporter protein is the signal.)

Calls of active or inactive are those of the source.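 The calls were made as follows, unless noted: active = inhibition above 20% together with a positive visual image hit; inconclusive = visual image hit but inhibition not above 20%; inactive = no visual image hit.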

Chain of Alpha-2C adrenergic receptor (Homo sapiens) (P18825 whole entry, looked up): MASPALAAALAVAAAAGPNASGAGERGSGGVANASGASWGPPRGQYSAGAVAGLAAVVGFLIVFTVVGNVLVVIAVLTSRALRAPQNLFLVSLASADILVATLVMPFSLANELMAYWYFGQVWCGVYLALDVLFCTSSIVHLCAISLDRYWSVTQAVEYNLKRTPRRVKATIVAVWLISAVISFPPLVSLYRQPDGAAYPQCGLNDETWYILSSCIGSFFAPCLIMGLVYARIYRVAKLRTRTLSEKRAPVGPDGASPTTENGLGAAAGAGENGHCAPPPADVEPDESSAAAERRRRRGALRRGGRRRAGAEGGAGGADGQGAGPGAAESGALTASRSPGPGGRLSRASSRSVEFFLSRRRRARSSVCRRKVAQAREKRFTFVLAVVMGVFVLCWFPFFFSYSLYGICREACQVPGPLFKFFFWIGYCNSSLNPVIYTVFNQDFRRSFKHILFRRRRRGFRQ
Chain of Voltage-gated potassium channel subunit beta-2 (Rattus norvegicus) (P62483 whole entry, looked up): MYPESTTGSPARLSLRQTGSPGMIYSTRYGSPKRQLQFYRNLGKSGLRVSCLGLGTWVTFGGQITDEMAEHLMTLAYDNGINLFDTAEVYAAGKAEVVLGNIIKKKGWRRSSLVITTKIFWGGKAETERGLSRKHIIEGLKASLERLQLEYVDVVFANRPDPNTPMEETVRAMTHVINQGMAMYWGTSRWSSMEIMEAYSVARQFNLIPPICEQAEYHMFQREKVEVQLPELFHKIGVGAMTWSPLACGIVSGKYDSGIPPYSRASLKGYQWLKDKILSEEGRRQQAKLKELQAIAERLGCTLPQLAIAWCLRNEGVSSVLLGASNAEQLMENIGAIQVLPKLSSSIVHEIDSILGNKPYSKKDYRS

With `COC(=O)C1=C(C)NC(=O)C1(Nc1ccc(Cl)cn1)C(F)(F)F` (centres undefined), the cell count in assay [1] came out at 324. In addition, the inhibition is 1.8% (inactive) in assay [1], -63.7% (inactive) in assay [3], 13.8% (inactive) in assay [7] and 32.2% (inactive) in assay [8]. Moreover, the inhibition of aggregation in assay [2] was 3.9% (inactive). In addition, the nuclei count in assay [2] was 95.1%; in assay [3], 125%. In assay [4], the fluorescence slope is -0.317 (inactive). In addition, the NADPH fluorescence slope in assay [5] is -1.2e-05 (inactive). In addition, in assay [6], the slope is 0.00613 (inactive).
As to `COc1ccc2cc(CN(CCO)C(=O)c3ccccc3F)c(=O)[nH]c2c1`, the cell count in assay [1] was 474. Further, the inhibition in assay [1] is 9.4% (inactive); in assay [3], -93% (inactive); in assay [7], -11.1% (inactive); in assay [8] it was -5.69% (inactive). In assay [2], the inhibition of aggregation is -16% (inactive). Also, the nuclei count in assay [2] amounted to 108%; in assay [3], 110%. Moreover, the fluorescence slope in assay [4] was -0.496 (inactive). Moreover, in assay [5], the NADPH fluorescence slope is 5.3e-06 (inactive). Also, the slope in assay [6] was 0.00191 (inactive).
With `c1ccn2c(SCc3ccc4c(c3)OCCO4)nnc2c1`, the cell count in assay [1] was 793. The inhibition in assay [1] is -10.5% (inactive); in assay [3] it was -56.4% (inactive); in assay [7], -29.2% (inactive); in assay [8], -95% (inactive). Besides, the inhibition of aggregation in assay [2] was 11.4% (inactive). For the same molecule, the figures for the nuclei count in assay [2] and in assay [3] were 88.9% and 117%, respectively. Besides, the fluorescence slope in assay [4] is -0.583 (inactive). Also, in assay [5], the NADPH fluorescence slope was 5.1e-06 (inactive). For the same molecule, in assay [6], the slope was 0.00773 (inactive).
Consider `CCN(CCCNS(=O)(=O)c1ccc2c(c1)oc(=O)n2C)c1cccc(C)c1`, for which the cell count in assay [1] was determined as 740. The inhibition is -0.6% (inactive) in assay [1], -21.3% (inactive) in assay [3], 18.1% (inactive) in assay [7] and 32.9% (inactive) in assay [8]. Also, the inhibition of aggregation in assay [2] is -22.6% (inactive). Also, the nuclei count in assay [2] turned out to be 110%; in assay [3], 102%. In assay [4], the fluorescence slope is -0.574 (inactive). Moreover, the NADPH fluorescence slope in assay [5] was 9.4e-07 (inactive). Besides, in assay [6], the slope was 0.00612 (inactive).
For `Cc1nc2sc(C(c3cccs3)N3CCC(C(N)=O)CC3)c(O)n2n1` (centres undefined), in assay [1], the cell count amounted to 625. Further, the inhibition in assay [1] is -3.9% (inactive); in assay [3], -47.4% (inactive); in assay [7], 14.6% (inactive); in assay [8], 32.7% (inactive). Further, the inhibition of aggregation in assay [2] is -7.5% (inactive). Besides, the values for the nuclei count in assay [2] and in assay [3] were 105% and 120%, respectively. The fluorescence slope in assay [4] is -0.565 (inactive). In assay [5], the NADPH fluorescence slope is -4.6e-05 (inactive). Besides, the slope in assay [6] is 0.00644 (inactive).
On to `CCC1CCCCN1C(=O)C1CC(c2cc(Cl)c(OC)cc2OC)=NO1` (centres undefined), for which, in assay [1], the cell count was determined as 411. For the same molecule, the inhibition is 6.8% (inactive) in assay [1], -8.7% (inactive) in assay [3], -1.49% (inactive) in assay [7] and -30.3% (inactive) in assay [8]. The inhibition of aggregation in assay [2] was 1.6% (inactive). Besides, the nuclei count was 108% in assay [2] and 168% in assay [3]. For the same molecule, the fluorescence slope in assay [4] is -0.504 (inactive). The NADPH fluorescence slope in assay [5] is 2e-05 (inactive). In addition, in assay [6], the slope was 0.00725 (inactive).
`Cc1ccc2nc(NC(=O)C3CCCN(S(=O)(=O)c4cccc5nonc45)C3)sc2c1` (centres undefined): in assay [1], the cell count amounted to 266. The inhibition in assay [1] was -13.5% (inactive); in assay [3], -3.1% (inactive); in assay [7], 14.7% (inactive); in assay [8], -5.96% (inactive). Further, in assay [2], the inhibition of aggregation was 9.4% (inactive). Further, the values for the nuclei count in assay [2] and in assay [3] were 91% and 70.9%, respectively. In addition, the fluorescence slope in assay [4] is -0.304 (inactive). The NADPH fluorescence slope in assay [5] was 2.8e-06 (inactive). For the same molecule, the slope in assay [6] is 0.00386 (inactive).
In the case of `Cc1nnc(NCCc2ccccc2)n(N)c1=O`, in assay [1], the cell count amounted to 806. Moreover, the inhibition in assay [1] is -5.5% (inactive); in assay [3], -35% (inactive); in assay [7], 2.54% (inactive); in assay [8], 5.29% (inactive). Also, in assay [2], the inhibition of aggregation is -21.2% (inactive). The nuclei count was 106% in assay [2] and 121% in assay [3]. Further, the fluorescence slope in assay [4] was -0.514 (inactive). Besides, in assay [5], the NADPH fluorescence slope was 4.9e-06 (inactive). In addition, the slope in assay [6] was 0.00506 (inactive).
For the molecule `CC(=O)Nc1ccc(OCC(O)Cn2nc(C)nc2C)cc1` (centres undefined), in assay [1], the cell count stood at 357. The inhibition is 1.5% (inactive) in assay [1], -160% (inactive) in assay [3], 7.41% (inactive) in assay [7] and 23.2% (inactive) in assay [8]. Besides, the inhibition of aggregation in assay [2] is -13.4% (inactive). The results for the nuclei count in assay [2] and in assay [3] were 95.7% and 120%, respectively. Besides, the fluorescence slope in assay [4] is -0.267 (inactive). For the same molecule, the NADPH fluorescence slope in assay [5] was -1.1e-05 (inactive). Also, the slope in assay [6] is 0.00761 (inactive).
For the molecule `CCOc1ccc(N2CC(C(=O)NCCc3ccc(OC)c(OC)c3)CC2=O)cc1` (centres undefined), the cell count in assay [1] turned out to be 458. Moreover, the inhibition in assay [1] is -3.8% (inactive); in assay [3], -59.3% (inactive); in assay [7] it was 20.4% (inactive); in assay [8] it was 25.1% (inactive). For the same molecule, the inhibition of aggregation in assay [2] is -9.6% (inactive). Also, the nuclei count in assay [2] was found to be 112%; in assay [3] it was 163%. Moreover, the fluorescence slope in assay [4] was -0.456 (inactive). Besides, the NADPH fluorescence slope in assay [5] is -3.5e-05 (inactive). For the same molecule, in assay [6], the slope is 0.00548 (inactive).
As to `C(=C\c1ccccc1)/CSc1nnc(-c2ccccn2)n1Cc1ccco1`, the cell count in assay [1] worked out at 574. The inhibition in assay [1] was 1.1% (inactive); in assay [3], -95.8% (inactive); in assay [7] it was 68.5% (active); in assay [8], 58.9% (active). Also, the inhibition of aggregation in assay [2] was -38.4% (inactive). The nuclei count in assay [2] stood at 24%; in assay [3], 109%. Also, in assay [4], the fluorescence slope is -0.5 (inactive). For the same molecule, the NADPH fluorescence slope in assay [5] is -5.3e-05 (inactive). The slope in assay [6] is 0.00478 (inactive).
For `CCn1cc(C(=O)NCCCOC)c(=O)c2cc(S(=O)(=O)N(C)C3CCCCC3)ccc21`, in assay [1], the cell count was found to be 559. Besides, the inhibition in assay [1] was -15.1% (inactive); in assay [3] it was -38.4% (inactive); in assay [7], 6.58% (inactive); in assay [8] it was 28.2% (inactive). Further, the inhibition of aggregation in assay [2] was 18.2% (inactive). The nuclei count turned out to be 74.5% in assay [2] and 100% in assay [3]. The fluorescence slope in assay [4] is -0.678 (inactive). Further, in assay [5], the NADPH fluorescence slope is 5.7e-06 (inactive). In addition, the slope in assay [6] is 0.00665 (inactive).
On to `C=CCn1c(Br)nc2c1c(=O)[nH]c(=O)n2C`, for which the cell count in assay [1] is 372. Moreover, the inhibition in assay [1] is -4.7% (inactive); in assay [3], -62% (inactive); in assay [7], 15.8% (inactive); in assay [8], 9.88% (inactive). Further, in assay [2], the inhibition of aggregation was 8.4% (inactive). The nuclei count is 92.3% in assay [2] and 116% in assay [3]. In addition, the fluorescence slope in assay [4] is -0.373 (inactive). For the same molecule, in assay [5], the NADPH fluorescence slope was -3.1e-05 (inactive). Further, the slope in assay [6] is 0.00545 (inactive).
For the molecule `CC(C)c1nnc(NC(=O)c2cnccn2)s1`, the cell count in assay [1] was found to be 425. For the same molecule, the inhibition in assay [1] was -0.5% (inactive); in assay [3], -38.5% (inactive); in assay [7], -7.98% (inactive); in assay [8] it was -13.6% (inactive). In addition, the inhibition of aggregation in assay [2] is -3.7% (inactive). The figures for the nuclei count in assay [2] and in assay [3] were 103% and 105%, respectively. For the same molecule, in assay [4], the fluorescence slope was -0.479 (inactive). For the same molecule, the NADPH fluorescence slope in assay [5] is -4.7e-05 (inactive). In assay [6], the slope is 0.00644 (inactive).

As usually defined, the inhibition is the change of the read-out against control, counted positive when it falls.

These data come from PubChem BioAssay.
